In PubChem BioAssay (NCATS) one finds Potency and Z-AUC data, which are given here for 22 compounds.

The nature of experiment [1]: qHTS to identify inhibitors of the type 1 interferon - major histocompatibility complex class I in skeletal muscle: primary screen against the NCATS Mechanism Interrogation Plate v5.0 (MIPE) Libary (AID 1347411). Further: nearly all actives have a fitted effect of over 65% in size. Further: potency means the concentration at half of the fitted maximal effect. In a few lines: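 Immortalized human C25cl48 myoblasts with HiBit knocked into endogenous HLA-B*08:01 were stimulated with 4.0 ng/ml IFN-beta and exposed to compounds (11-point 1:3 titration, top 46 uM final) for 24 hrs at 37 C; HiBiT lytic luminescence measured.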

The nature of experiment [2]: Primary qHTS for inhibitors of nuclear receptor binding SET domain protein 2 (NSD2) in an RCH-ACV wild type WT cells (2C) (AID 1645877). Further: nearly all actives have a fitted effect of over 70% in size. Further: potency means the concentration at half of the fitted maximal effect. A general note: Quantitative high-throughput screening tests each substance at several concentrations.
The target of experiment [3] is Phospholipid hydroperoxide glutathione peroxidase GPX4 (Homo sapiens) (UniProt P36969). Briefly: Primary qHTS Assay for Inhibitors of Recombinant Selenoprotein Glutathione Peroxidase 4 (GPX4) (AID 1845192). Further: nearly all actives have a fitted effect of over 65% in size. The following applies: outcome: dose series up to 50 µM unless noted. Put shortly: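 GR-coupled assay: recombinant GPX4 preincubated 30 min with compound at room temperature; final 200 nM GPX4, 1 mM GSH, 0.5 mM cumene hydroperoxide, 0.5 mM NADPH, 100 nM GR, 0.01% BSA, pH 7.5 Tris. NADPH fluorescence (340/450 nm) read at 0 and 15 min.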

Experiment [4] in a line: qHTS drug screen for cell cycle checkpoint inhibitors in PARPi-resistant BRCA-mutant ovarian cancer cell lines. (AID 1963452; calls by dose curve). The note with it: PEO1/OlaR viability, CellTiter-Glo luminescence, 96 h, stronger effect = lower value. Put shortly: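 PEO1, PEO4 and PEO1/OlaR ovarian cancer cells, 600 per well, exposed 96 h at 37C to a dilution series. Viability read by CellTiter-Glo luminescence, normalized to DMSO and empty wells; activity summarized as Z-AUC.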

Experiment [5] addresses Glutathione peroxidase 1 (Homo sapiens) (UniProt P07203). Nature of the experiment: Primary qHTS Assay for Inhibitors of Recombinant Selenoprotein Glutathione Peroxidase 1 (GPX1) (AID 1845191). Further: nearly all actives have a fitted effect of over 65% in size. Put shortly: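 GR-coupled assay: compounds preincubated 30 min at room temperature with GPX1, then reaction started with CHP; final 10 nM GPX1, 1 mM GSH, 0.5 mM CHP, 0.5 mM NADPH, 100 nM GR, 0.01% BSA, pH 7.5 Tris buffer. NADPH fluorescence (340/450 nm) read at 0 and 15 min.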

Where [6] appears, read: measured here: PEO1 parental Z-AUC.

SMILES strings stand for the structures. Inconclusive results are not listed. Calls of active or inactive are those of the source. Unless noted, the call rests on the fitted dose curve; in most records, active means well fitted curve in the direction sought with a large enough effect; inconclusive means small, poorly fitted or top-dose-only effect, or another doubt; inactive means no such curve, though single readings can be large; an effect the other way counts as inactive or inconclusive.

Sequence of Glutathione peroxidase 1 (Homo sapiens) (P07203 whole entry, looked up): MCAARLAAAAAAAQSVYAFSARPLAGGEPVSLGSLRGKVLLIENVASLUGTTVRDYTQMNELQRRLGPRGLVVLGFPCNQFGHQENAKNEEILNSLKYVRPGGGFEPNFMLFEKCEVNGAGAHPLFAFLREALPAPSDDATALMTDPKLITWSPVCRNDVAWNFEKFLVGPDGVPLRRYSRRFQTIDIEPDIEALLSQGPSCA
Sequence of Phospholipid hydroperoxide glutathione peroxidase GPX4 (Homo sapiens) (P36969 whole entry, looked up): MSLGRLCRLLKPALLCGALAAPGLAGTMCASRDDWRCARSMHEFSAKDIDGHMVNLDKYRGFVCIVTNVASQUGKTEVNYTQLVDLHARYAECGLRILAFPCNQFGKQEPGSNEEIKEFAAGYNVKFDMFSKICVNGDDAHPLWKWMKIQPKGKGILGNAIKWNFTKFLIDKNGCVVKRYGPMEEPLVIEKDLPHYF

With `COC(=O)C1=C(C)NC(c2ncc(F)cc2F)=N[C@@H]1c1ccc(F)cc1Cl`, the Potency was 16.5 µM (active) in experiment [1] and 18.6 µM (active) in experiment [2]. Besides, the Potency result in experiment [3] was “inactive”. Besides, the Z-AUC in experiment [4] was 1.3 (inactive); in experiment [4] (setting [6]), 1.02; in experiment [4] (measured here: PEO4 Z-AUC), 0.861.

For the compound `CC1(C)SCCN(S(=O)(=O)c2ccc(OCC#CCO)cc2)[C@H]1C(=O)NO`, the Potency entry in experiment [1], in experiment [5] and in experiment [3] was “inactive” in each case. Moreover, the Z-AUC in experiment [4] is 0.823 (inactive); in experiment [4] (setting [6]) it was 0.238; in experiment [4] (measured here: PEO4 Z-AUC), 0.33.

For `CS(=O)(=O)c1ccc([C@@H](CC2CCCC2)C(=O)Nc2nccs2)cc1`, the Potency result in experiment [1], in experiment [5] and in experiment [3] was “inactive” in each case. The Z-AUC in experiment [4] was 0.78 (inactive); in experiment [4] (setting [6]), 0.607; in experiment [4] (measured here: PEO4 Z-AUC) it was 0.595.

On to `Cc1[nH]nc2ncc(C(=O)N3CCC[C@H]3c3ccc(Cl)cc3)cc12`, for which the Potency entry in experiment [1], in experiment [5] and in experiment [3] was “inactive” in each case. For the same compound, in experiment [2], the Potency is 0.296 µM (active). Further, the Z-AUC in experiment [4] is -0.0587 (inactive); in experiment [4] (setting [6]) it was 0.0336; in experiment [4] (measured here: PEO4 Z-AUC), -0.0502.

For `CC(=O)[C@]1(N)Cc2c(O)c3c(c(O)c2[C@@H](O[C@H]2C[C@H](O)[C@H](O)CO2)C1)C(=O)c1ccccc1C3=O`, the Potency result in experiment [1] and in experiment [5] was “inactive” in each case. Besides, in experiment [2], the Potency was 23.5 µM (active). For the same compound, the Z-AUC in experiment [4] was -0.249 (inactive); in experiment [4] (setting [6]) it was -0.44; in experiment [4] (measured here: PEO4 Z-AUC) it was -0.284.

For the compound `CC(C)Oc1ccc(-c2nn([C@@H](C)c3oc4ccc(F)cc4c(=O)c3-c3cccc(F)c3)c3ncnc(N)c23)cc1F`, the Potency entry in experiment [1], in experiment [5] and in experiment [3] was “inactive” each time. In addition, the Z-AUC in experiment [4] was 0.0255 (inactive); in experiment [4] (setting [6]), -0.265; in experiment [4] (measured here: PEO4 Z-AUC), -0.0554.

Take `CC(C)(CO)n1cc(C(=O)c2cncc(NC(=O)Cc3ccc(Cl)cn3)c2)c2cnc(N)nc21`: the Potency result in experiment [1], in experiment [2], in experiment [5] and in experiment [3] was “inactive” throughout. In addition, the Z-AUC in experiment [4] is -0.173 (inactive); in experiment [4] (setting [6]), 0.879; in experiment [4] (measured here: PEO4 Z-AUC) it was 0.771.

On to `C[C@@H](O)[C@@H](C)Oc1nc(Nc2ccc(S(=N)(=O)C3CC3)cc2)ncc1C(F)(F)F` (stereo not given in full), for which, in experiment [1], the Potency is 20.8 µM (active). The Potency result in experiment [5] and in experiment [3] was “inactive” throughout. The Z-AUC is -1.04 (inactive) in experiment [4], -0.0707 in experiment [4] (setting [6]) and -0.563 in experiment [4] (measured here: PEO4 Z-AUC).

In the case of `CCC(=O)OCC(=O)C1(OC(=O)CC)C(C)CC2C3CCC4=CC(=O)C=CC4(C)C3(F)C(O)CC21C` (stereo not given), the Potency entry in experiment [1], in experiment [5] and in experiment [3] was “inactive” each time. In addition, the Z-AUC in experiment [4] was 0.365 (inactive); in experiment [4] (setting [6]), 0.623; in experiment [4] (measured here: PEO4 Z-AUC), -0.145.

For `C/C=C(/C)C(=O)O[C@H]1C(C)=CC23C(=O)C(C=C(CO)[C@@H](O)[C@]12O)[C@H]1[C@@H](C[C@H]3C)C1(C)C` (stereo not given in full), the Potency result in experiment [1], in experiment [5] and in experiment [3] was “inactive” each time. For the same compound, the Z-AUC in experiment [4] was -0.0624 (inactive); in experiment [4] (setting [6]), -0.301; in experiment [4] (measured here: PEO4 Z-AUC) it was -0.581.

Regarding `Cc1nc(C)c(CN2CCN(C(c3ccc(F)cc3)c3ccc(F)cc3)CC2)nc1C`, the Potency result in experiment [1], in experiment [5] and in experiment [3] was “inactive” throughout. Also, the Z-AUC is -0.108 (inactive) in experiment [4], 0.777 in experiment [4] (setting [6]) and 1.05 in experiment [4] (measured here: PEO4 Z-AUC).

For the compound `NC(=S)N/N=C/c1ncccc1N`, the Potency entry in experiment [1] and in experiment [5] was “inactive” throughout.

For `Nc1nc(OC(c2ccc(-c3cccc(F)c3)cc2)C(F)(F)F)cc(-c2ccc(C[C@H](N)C(=O)O)cc2)n1` (stereo not given in full), the Potency result in experiment [1], in experiment [5] and in experiment [3] was “inactive” each time. For the same compound, the Z-AUC in experiment [4] is -0.825 (inactive); in experiment [4] (setting [6]) it was -0.615; in experiment [4] (measured here: PEO4 Z-AUC), -0.247.

For `CN(C(=O)CNC(=O)/C=C/c1cccc(Cl)c1)C1CCS(=O)(=O)CC1`, the Potency result in experiment [1], in experiment [5] and in experiment [3] was “inactive” each time. The Z-AUC in experiment [4] is -0.555 (inactive); in experiment [4] (setting [6]) it was -0.958; in experiment [4] (measured here: PEO4 Z-AUC), -0.957.

As to `O=C(Nc1cnccc1Cl)N1CCN(Cc2ccc3c(c2)OC(F)(F)O3)CC1`, the Potency result in experiment [1], in experiment [5] and in experiment [3] was “inactive” throughout. The Z-AUC in experiment [4] was 0.437 (inactive); in experiment [4] (setting [6]) it was 0.137; in experiment [4] (measured here: PEO4 Z-AUC), 0.79.

`O=C1S/C(=C\c2ccc(OCc3cccc(B(O)O)c3)cc2)C(=O)N1Cc1ccc(F)cc1`: the Potency entry in experiment [1], in experiment [5] and in experiment [3] was “inactive” each time. The Z-AUC in experiment [4] was 0.689 (inactive); in experiment [4] (setting [6]) it was 0.417; in experiment [4] (measured here: PEO4 Z-AUC), 0.814.

Turning to `O=C(Cc1ccccc1)Nc1nnc(CCSCCc2nnc(NC(=O)Cc3ccccc3)s2)s1`, the Potency entry in experiment [1], in experiment [5] and in experiment [3] was “inactive” throughout. The Z-AUC is 1.43 (inactive) in experiment [4], 1.23 in experiment [4] (setting [6]) and 1.41 in experiment [4] (measured here: PEO4 Z-AUC).

With `Nc1ncc(C(=O)NC2CN(C(=O)C3CC3)C2)c2ccc(-c3cccc(F)c3)nc12`, the Potency result in experiment [1], in experiment [5] and in experiment [3] was “inactive” in each case. In addition, the values for the Z-AUC in experiment [4], in experiment [4] (setting [6]) and in experiment [4] (measured here: PEO4 Z-AUC) were 1.21 (inactive), 0.799 and 0.359, respectively.

`C=CC(=O)N[C@H]1CCOC[C@H]1Nc1ncc2cc(-c3c(Cl)c(OC)cc(OC)c3Cl)ccc2n1`: the Potency entry in experiment [1], in experiment [5] and in experiment [3] was “inactive” in each case. Besides, the Z-AUC in experiment [4] was 1.21 (inactive); in experiment [4] (setting [6]), 0.408; in experiment [4] (measured here: PEO4 Z-AUC), 0.57.

Turning to `COc1cc(-c2cn(C)c(=O)c3cnccc23)cc(OC)c1CN(C)C`, the Potency entry in experiment [1], in experiment [5] and in experiment [3] was “inactive” in each case.

With `CC(=O)N[C@H]1CSSC[C@@H](C(N)=O)NC(=O)[C@H](C(C)C)NC(=O)[C@H](C)NC(=O)[C@H](Cc2cnc[nH]2)NC1=O`, the Potency result in experiment [1], in experiment [2], in experiment [5] and in experiment [3] was “inactive” each time. Moreover, the values for the Z-AUC in experiment [4], in experiment [4] (setting [6]) and in experiment [4] (measured here: PEO4 Z-AUC) were -0.0315 (inactive), -0.625 and -0.422, respectively.

Take `CO[C@H]1/C=C/O[C@@]2(C)Oc3c(C)c(O)c4c(O)c(c(/C=N\N5CCN(C6CCCC6)CC5)c(O)c4c3C2=O)NC(=O)/C(C)=C\C=C\[C@H](C)[C@H](O)[C@@H](C)[C@@H](O)[C@@H](C)[C@H](OC(C)=O)[C@@H]1C`: the figures for the Potency in experiment [1] and in experiment [2] were 18.6 µM (active) and 20.9 µM (active), respectively. In experiment [5], the Potency result is “inactive”.
